POLB inh = qHTS Assay for Inhibitors of DNA Polymerase Beta. AID 485314, 2010. Potency, µM (series often up to 114 µM), inactives show at the highest dose activity change, negative = inhibition, usual class: inhibitors. P06746. Pol beta primer extension/strand displacement, fluorescence kinetic. hit rate 1.3% among 340,000; note: potency is the fitted concentration of half-maximal effect; % is set by controls: 0 for no effect and ±100 for the full control effect
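Enzyme-only controls used 10 nM Pol beta; buffer lacking enzyme served as negative control. Compound preincubated 15 min, then 50 nM substrate added; 0 and 10 min reads at room temperature.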
PI5P4Ka inh = qHTS for Inhibitors of phosphatidylinositol 5-phosphate 4-kinase (PI5P4K). Phosphatidylinositol 5-phosphate 4-kinase type-2 alpha (Homo sapiens), P48426. PI5P4Kalpha enzyme, ADP-Glo luminescence, 60 min; stronger effect = lower value. max response, %. hit rate 1.2% among 330,000. AID 652105, 2013; active = max response of -50% or lower; inconclusive = between -30% and -50%; inactive = -30% or higher; note: value at the top dose of about 77 µM; % is set by controls: 0 for no effect and ±100 for the full control effect
Target sequence (P48426 whole entry, looked up): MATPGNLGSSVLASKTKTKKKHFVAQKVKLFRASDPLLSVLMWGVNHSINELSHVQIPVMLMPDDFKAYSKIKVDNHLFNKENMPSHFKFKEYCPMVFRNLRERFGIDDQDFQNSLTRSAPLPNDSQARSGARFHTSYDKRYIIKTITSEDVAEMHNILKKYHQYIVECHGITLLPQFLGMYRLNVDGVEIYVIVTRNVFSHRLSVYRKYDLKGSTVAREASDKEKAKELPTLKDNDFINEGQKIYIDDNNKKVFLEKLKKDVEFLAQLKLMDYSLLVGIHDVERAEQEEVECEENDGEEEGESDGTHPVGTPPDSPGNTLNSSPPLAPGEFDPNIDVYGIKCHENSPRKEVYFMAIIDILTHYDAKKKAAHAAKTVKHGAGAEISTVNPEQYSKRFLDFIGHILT
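Reactions run in 0.038 M HEPES pH 7.4, 0.28 mM EGTA, 0.1% CHAPS and 5% DMSO, with PI5P4Kalpha, substrate, compound and 5 microM ATP final, one hour at room temperature. Readout is ADP-Glo luminescence.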
Pol iota inh = qHTS for Inhibitors of Polymerase Iota. Pol iota fluorescent replication assay, 10 min. Potency, µM (series often up to 115 µM), for the others: at the highest dose activity, negative = inhibition, hits mostly inhibitors. hit rate 1% among 390,000. DNA polymerase iota (Homo sapiens), Q9UNA4; note: potency is the fitted concentration of half-maximal effect
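Pol iota at 10 nM preincubated 15 min with compounds at room temperature; reaction started with fluorescent substrate, 50 nM final. Fluorescence read kinetically at 0 and 10 min; buffer-only wells as negative control.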
Pol eta inh-1 = qHTS for Inhibitors of Polymerase Eta. Potency, µM (titrated, usually from 114 µM), for the others: at the highest dose activity change, negative = inhibition, usual class: inhibitors. hit rate 1.2% among 390,000. DNA polymerase eta (Homo sapiens), Q9Y253. recombinant Pol eta, fluorescent DNA replication assay; note: potency is the fitted concentration of half-maximal effect; % is set by controls: 0 for no effect and ±100 for the full control effect
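Pol eta (10 nM) was preincubated with compounds for 15 min at room temperature, after which fluorescent replication substrate (50 nM final) was added to start the reaction. Fluorescence was read kinetically at 0 and 10 min.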
Pol kappa inh-1 = qHTS for Inhibitors of Polymerase Kappa. Potency, µM (highest dose often 107 µM), without a hit: at the top dose activity, negative = inhibition, usual class: inhibitors. hit rate 0.53% among 400,000. purified Pol kappa, fluorescent DNA synthesis assay, 10 min; note: potency is the fitted concentration of half-maximal effect; % is set by controls: 0 for no effect and ±100 for the full control effect
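Readout: fluorescence, taken kinetically at 0 and 10 min. Conditions: 10 nM Pol kappa, 15 min RT compound preincubation, 50 nM substrate final. Controls: enzyme-free buffer wells.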
WRN inhibitor = qHTS for Inhibitors of WRN Helicase. Bifunctional 3'-5' exonuclease/ATP-dependent helicase WRN (Homo sapiens), Q14191. AID 651768, 2012. WRN helicase unwinding, fluorescent forked duplex, kinetic. Potency, µM (titrated, usually from 114 µM), for the others: top-dose activity change, negative = inhibition, most hits filed as inhibitors. hit rate 0.46% among 360,000; note: potency is the fitted concentration of half-maximal effect; % is set by controls: 0 for no effect and ±100 for the full control effect; nearly all actives have a fitted effect of over 55% in size
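Screening of the MLSMR collection measured strand separation of a quenched forked DNA duplex (100 nM) by 20 nM WRN with 2 mM ATP, all final. Compounds were preincubated with enzyme 15 min at room temperature.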
PGK validate = qHTS for inhibitors of Phosphogylcerate Kinase: Hit Validation Screen. hit rate 79% among 500. Potency, µM (top dose mostly 57.5 µM), inactives show top-dose activity change, negative = inhibition, hits mostly inhibitors. TbPGK coupled GAPDH assay, Kinase-Glo luminescence. shares compounds with Pol kappa inh-1; note: potency is the fitted concentration of half-maximal effect; % is set by controls: 0 for no effect and ±100 for the full control effect; nearly all actives have a fitted effect of over 65% in size
Pol iota confirm = qHTS for Inhibitors of Polymerase Iota: Confirmatory Assay for Cherry-picked Compounds; shares compounds with Pol kappa inh-1; Pol iota primer extension, TAMRA/BHQ fluorescence; Potency, µM, hits mostly inhibitors; hit rate 77% among 1,500; AID 720496, 2013; note: potency is the fitted concentration of half-maximal effect
Pol kappa inh-2 = qHTS for Inhibitors of Polymerase Kappa: Confirmatory Assay for Cherry-picked Compounds. purified Pol-kappa, fluorescent strand-displacement substrate. Potency, µM, most hits filed as inhibitors. hit rate 76% among 920. shares compounds with Pol eta inh-1; note: potency is the fitted concentration of half-maximal effect
Pol eta inh-2 = qHTS for Inhibitors of Polymerase Eta: Confirmatory Assay for Cherry-picked Compounds; hit rate 64% among 2,600; Pol eta primer extension, TAMRA/BHQ fluorescence, 10 min; Potency, µM, most hits filed as inhibitors; shares compounds with Pol eta inh-1; AID 720502, 2013; note: potency is the fitted concentration of half-maximal effect
Numbers without * were called inactive; [ ] = remark or other dose. A selection: hits, their analogues and other compounds. The true share with any hit is near 2.8%. Unless noted, calls come from the whole dose curve; as a rule, active = well fitted curve in the direction sought with a large enough effect; inconclusive = small, poorly fitted or top-dose-only effect, or another doubt; inactive = no such curve, though single readings can be large; an effect the other way counts as inactive or inconclusive.

`COc1cccc(/C(O)=C2/C(=O)C(=O)N(Cc3ccco3)C2c2ccncc2)c1` (stereo unspecified) gave POLB inh 0%, PI5P4Ka inh 1, Pol iota inh inconclusive, Pol eta inh-1 8%, Pol kappa inh-1 -2% and WRN inhibitor 1%.
`NC(=S)NCCC[C@H](N)C(=O)O` gave Pol kappa inh-1 3%[60.1 µM].
`COc1cc(/C=C/C=C2/CC/C(=C/C=C/c3ccc(O)c(OC)c3)C2=O)ccc1O` gave PI5P4Ka inh -93*, Pol iota inh 3.5µM*, Pol eta inh-1 5µM*, Pol kappa inh-1 14µM*, WRN inhibitor 40µM*, Pol iota confirm 21* and Pol eta inh-2 15*.
CCCCCCc1c(C)c2ccc(OCC(=O)N[C@@H](Cc3ccccc3)C(=O)O)cc2oc1=O was read as POLB inh 14%, PI5P4Ka inh 1, Pol iota inh 0%, Pol eta inh-1 35µM*, Pol kappa inh-1 -6%, WRN inhibitor -7%, Pol iota confirm 84* and Pol eta inh-2 inconclusive.
Screening CCc1nnc(NC(=O)C(=O)c2cc(C)n(-c3ccccc3)c2C)s1 returned POLB inh 15%, Pol iota inh -21%, Pol eta inh-1 50µM*, Pol kappa inh-1 -5%, Pol iota confirm inconclusive, Pol kappa inh-2 13* and Pol eta inh-2 85*.
For O=C(O)c1ccccc1NS(=O)(=O)c1ccc(N/N=C/c2ccc(O)c(O)c2)c([N+](=O)[O-])c1 the results were PI5P4Ka inh -96*, Pol iota inh 7.9µM*, Pol eta inh-1 2.5µM*, Pol kappa inh-1 32µM*, WRN inhibitor 11µM*, PGK validate 10µM*, Pol iota confirm 27*, Pol kappa inh-2 17* and Pol eta inh-2 30*.
`COc1ccc(-c2ccc3c(c2)S(=O)(=O)c2cccc(C(=O)NCc4ccccc4Cl)c2C3=O)cc1OC` gave PI5P4Ka inh -3, Pol iota inh 10µM*, Pol eta inh-1 inconclusive, Pol kappa inh-1 -2%, WRN inhibitor -32%[11.6 µM], Pol iota confirm 17* and Pol eta inh-2 27*.
N#CC(C#N)=Cc1cccn1-c1ccc(C(=O)O)cc1 was read as POLB inh 5µM*, PI5P4Ka inh inconclusive, Pol iota inh 18µM*, Pol eta inh-1 10µM*, Pol kappa inh-1 40µM*, WRN inhibitor 56µM*, Pol iota confirm 19*, Pol kappa inh-2 17* and Pol eta inh-2 27*.
For CC(=O)C[C@H]1c2cc(F)cc(F)c2S(=O)(=O)N1C1CCN(Cc2ccccc2)CC1 the results were Pol iota inh -9% and Pol kappa inh-1 2%.
COc1cccc(Nc2ccc3cc(S(=O)(=O)N4CCC(C)CC4)ccc3n2)c1 was read as POLB inh -3%, Pol iota inh 6%, Pol eta inh-1 inconclusive and Pol kappa inh-1 -8%.
Screening NS(=O)(=O)c1ccc(N/N=C/c2ccc(O)c(O)c2O)c([N+](=O)[O-])c1 returned POLB inh 1.3µM*, PI5P4Ka inh -75*, Pol iota inh 2.8µM*, Pol eta inh-1 2.5µM*, Pol kappa inh-1 10µM*, WRN inhibitor inconclusive, Pol iota confirm 17* and Pol eta inh-2 15*.
For CCOC(=O)c1sc2nc3c(SCC(=O)O)cc(C(=O)c4cc(F)ccc4O)cn3c(=O)c2c1C the results were POLB inh 10µM*, PI5P4Ka inh -26, Pol iota inh inconclusive, Pol eta inh-1 20µM*, Pol kappa inh-1 50µM*, WRN inhibitor -14%[11.6 µM], Pol iota confirm 19* and Pol eta inh-2 27*.
`O=C(O)c1ccc(N2C(=O)/C(=C/c3ccc(-c4ccc([N+](=O)[O-])cc4)o3)C=C2c2ccccc2)cc1` gave POLB inh 10µM*, PI5P4Ka inh -94*, Pol iota inh inconclusive, Pol eta inh-1 3.5µM*, Pol kappa inh-1 inconclusive, WRN inhibitor 56µM*, Pol iota confirm 8.4* and Pol eta inh-2 7.6*.
For COc1ccc(/C=C2\Oc3cc(OCC(=O)N4CCC[C@H]4C(=O)O)ccc3C2=O)c(OC)c1 the results were POLB inh 29%, PI5P4Ka inh 1, Pol iota inh inconclusive, Pol eta inh-1 -11%, Pol kappa inh-1 inconclusive and WRN inhibitor -11%.
For O=C1C=C(O)c2[nH]c(=O)ccc2C1=O the results were PI5P4Ka inh -57*, Pol iota inh 18µM*, Pol eta inh-1 18µM*, Pol kappa inh-1 inconclusive, WRN inhibitor inconclusive, Pol iota confirm 53*, Pol kappa inh-2 24* and Pol eta inh-2 48*.
Screening Cc1ccc(N=Nc2c(N)nn3c(N)c(C#N)c(C)nc23)cc1 returned POLB inh 22µM*, PI5P4Ka inh inconclusive, Pol iota inh inconclusive, Pol eta inh-1 inconclusive, Pol kappa inh-1 79µM*, WRN inhibitor -17%[11.6 µM], Pol iota confirm 42* and Pol eta inh-2 inconclusive.
For O=C(COC(=O)c1ccc([N+](=O)[O-])o1)NC1CCCCC1 the results were PI5P4Ka inh 0, Pol iota inh 79µM*, Pol eta inh-1 inconclusive, Pol kappa inh-1 -21%, WRN inhibitor -2%[11.6 µM], Pol iota confirm inconclusive and Pol eta inh-2 inconclusive.

Assay outcomes: PubChem BioAssay, National Center for Advancing Translational Sciences (NCATS)
